Data from PubChem BioAssay AID1628 (Sanford-Burnham Center for Chemical Genomics, 2009).
Hit rate of the full screen: of about 190,000 compounds, about 930 (0.49%) were called active. This is one part of the list. Entries with a potency or affinity are not part of this list. Values without a mark were called inactive.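 The calls were made as follows: active = z-score of insulin promoter reporter brightness in nuclei below -3 at 5 µM, with at least 500 cells counted; inconclusive = wells with under 500 cells, flagged as toxic or sparse; inactive = the rest.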

Test: decrease of insulin promoter-GFP reporter – imaging, high-content screening, mouse beta cells (AID 1628)
Settings: MIN6 insulin promoter GFP reporter, at 5 µM, active compounds read low
With COc1ccc(Cl)cc1NC1=NCC(C)S1 (stereo unspecified) the z-score was -4.13 (active).
With COc1ccccc1CN1CCN(C(=O)COc2ccccc2)CC1 the z-score was -4.58 (active).
In the case of CC(=O)OC(C)(C)/C=C/C(=O)[C@](C)(O)[C@H]1[C@H](O)C[C@@]2(C)[C@@H]3CC=C4[C@H](C[C@H](O)C(=O)C4(C)C)[C@]3(C)C(=O)C[C@]12C, the z-score is reported as -4.32 (active).
In the case of CCCCCCn1c(=O)c(C(=O)Nc2ccncc2)c(O)c2ccccc21, the z-score is reported as -5.74 (active).
With CCn1nc(/C=C/c2ccccc2)nc2c(=O)n(C)c(=O)nc1-2 the z-score was -4.69 (active).
In the case of CC(C)[C@H]1C(=O)O[C@H](C(C)C)C(=O)N(C)[C@@H](C(C)C)C(=O)O[C@H](C(C)C)C(=O)N(C)[C@@H](C(C)C)C(=O)O[C@H](C(C)C)C(=O)N1C, the z-score is reported as -4.32 (active).
CCCCc1ccc2[nH]cc(CCN)c2c1 showed a z-score of 3.13.
O=c1[nH]c(=O)n(-c2ccc(F)cc2)c(O)c1C=Nc1ccccc1N1CCCC1 gave a z-score of 4.37.
In the case of O=[N+]([O-])c1ccc(NCc2ccccc2)c2nonc12, the z-score is reported as 13.4.
CN1C(=O)C(=Cc2ccc(N3CCCCC3)o2)C(=O)N(C)C1=S gave a z-score of 4.86.
In the case of COc1ccc(OCC(=O)N2CCN(C3CCC(c4ccccc4)CC3)CC2)cc1 (stereo unspecified), the z-score is reported as -4.73 (active).
Compound CN1/C(=C\C=C2C(=O)NC(=S)NC2=O)C(C)(C)c2ccccc21 has a z-score of 14.4.
Compound C=CCN1C(=O)/C(=C/c2ccc(N3CCOCC3)o2)C(=O)NC1=S has a z-score of 3.53.
Compound CNCCc1c[nH]c2ccccc12 has a z-score of -0.16.
CCCCn1c(O)c(C(=O)/C=C/c2c[nH]c3ccccc23)c(=O)[nH]c1=O gave a z-score of 12.4.
For CCCCCn1c(=O)c(C(=O)Nc2cnccn2)c(O)c2ccccc21, the z-score was -5.71 (active).
CCN(CC)c1ccc(/C=N/c2sc3c(c2C#N)C2CCN3CC2)c(O)c1 gave a z-score of 16.8.
c1ccc2c(N3CCNCC3)nsc2c1 gave a z-score of 3.06.
With c1ccc2c(NC3=NCCS3)cccc2c1 the z-score was -5.01 (active).
For CN1CCN(c2ccc(/C=C3\C(=O)NC(=S)N(c4cccc(Br)c4)C3=O)o2)CC1, the z-score was 3.97.
Cc1cc2c(C(F)(F)F)cc(=O)oc2c2c1NCCC2 showed a z-score of 5.21.
O=C(O)c1cccc2nc3ccccc3nc12 gave a z-score of -0.32.
Work on CN1CC=C2C(C#N)=C(N)C(C#N)(C#N)C(c3ccncc3)C2C1 (stereo unspecified) yielded a z-score of 8.74.
With Cc1ccc(Cn2nnnc2CN2CCC(n3nnc4cc(C(F)(F)F)ccc43)CC2)cc1 the z-score was -3.36 (active).
In the case of CCCCCn1c(=O)c(C(=O)Nc2nc3ccccc3[nH]2)c(O)c2ccccc21, the z-score is reported as -3.26 (active).
In the case of CC(C)N1CCN(Cc2cccc([N+](=O)[O-])c2)CC1, the z-score is reported as 2.53.
In the case of O=C(/C=C/c1c[nH]c2ccccc12)c1c(O)n(CCc2ccccc2)c(=O)[nH]c1=O, the z-score is reported as 16.
CCCCCCn1c(O)c(C=NC2CCCCC2N)c(=O)[nH]c1=O (stereo unspecified) showed a z-score of -0.8.
In the case of CCC(=NCCc1c[nH]c2ccccc12)c1c(O)n(C)c(=O)n(C)c1=O, the z-score is reported as -5.98 (active).
Work on CC(C)(C)c1nc(NCc2ccc3c(c2)OCO3)c2nnn(Cc3ccccc3Cl)c2n1 yielded a z-score of 2.04.
Work on O=C1Nc2ccc(Br)cc2C(c2ccccc2Cl)=NC1O (stereo unspecified) yielded a z-score of -0.25.
Work on O=c1cc(C(F)(F)F)c2cc3c4c(c2o1)CCCN4CCC3 yielded a z-score of 17.3.
With O=C1NC(=O)N(c2ccc3c(c2)OCO3)C(=O)/C1=C/c1cccs1 the z-score was 1.66.
In the case of NC(=O)OCCSc1nnc(-c2cccc(C(N)=S)c2)o1, the z-score is reported as 1.36.
Work on Oc1c(Cl)cc(Cl)cc1CN1CCN(Cc2ccccc2)CC1 yielded a z-score of 2.17.
In the case of CC(Cc1ccccc1)NC(=O)CN1CCCC1=O (stereo unspecified), the z-score is reported as -3.46 (active).
CCc1ccccc1N1C(=O)/C(=C/c2ccc(N3CCN(C)CC3)o2)C(=O)NC1=S gave a z-score of 3.37.
With Cn1c(=O)c2c(ncn2CCCl)n(C)c1=O the z-score was 0.35.
For N#Cc1ccccc1Cn1cc(C(=O)c2ccco2)c2ccccc21, the z-score was -6.56 (active).
In the case of Cc1cc([N+](=O)[O-])c2ccccc2[n+]1[O-], the z-score is reported as -6.12 (active).
In the case of CC1CCCC(C2(O)C(=O)Nc3ccccc32)C1=O (stereo unspecified), the z-score is reported as 5.61.
For CC1=NCCc2c1[nH]c1ccccc21, the z-score was -0.55.
For COc1ccc(-c2cc(-c3ccccc3)[n+](C)c(-c3ccccc3)c2)cc1, the z-score was -4.19 (active).
Compound CN1C2CCC1CC(=NO)C2 has a z-score of 0.21.
In the case of Nc1cc2nc3ccccc3nc2cc1N, the z-score is reported as 3.68.
Compound CCCCCCn1c(O)c(C=Nc2ccccc2N2CCOCC2)c(=O)[nH]c1=S has a z-score of 3.25.
Compound CN1CCN(c2nc(Cl)ncc2F)CC1 has a z-score of 4.91.
CCC(=O)c1ccc(OC)c(OC)c1 showed a z-score of -0.74.
Cc1cc(C=C2C(=O)NC(=O)NC2=O)c(C)n1-c1ccncc1 showed a z-score of 2.32.
With O=C(/C=C/c1ccccc1)NCCc1cnc[nH]1 the z-score was -0.29.
With COc1ccc(CC(=O)N2CCN(C)CC2)cc1 the z-score was 3.53.
